# Source: PubChem BioAssay (NCI)
# This is part of a sample that, as a whole, favours compounds with a hit. Of some 79,000 tested, about 15% had one in any assay. A number with no mark means an inactive call. Active and inactive are the calls of the source. Cut-off read from the data, not from the text of the source: active = growth inhibition above about 70%; inactive = the rest.
# Key:
# [1] = NCI Yeast Anticancer Drug Screen. Data for the rad52 strain (AID 147);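 note: 0% = growth of vehicle-treated control cultures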; conditions: S. cerevisiae rad52 mutant growth inhibition, stronger effect = higher value
# Method in brief: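 Genetically altered yeast (DNA damage repair defect) treated with compound; inhibition calculated relative to vehicle.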
# [2] = NCI Yeast Anticancer Drug Screen. Data for the wt1 strain (AID 149);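 note: 0% = growth of vehicle-treated wt1 cultures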; conditions: S. cerevisiae wt1 strain (SPY 50644) growth inhibition, stronger effect = higher value
# Method in brief: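 Compounds are added to wt1 yeast cultures. Growth is then measured. Inhibition is expressed relative to vehicle-treated controls.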
# [3] = NCI Yeast Anticancer Drug Screen. Data for the rad50EPP+ strain (AID 151);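 note: 0% = growth of vehicle-treated control cultures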; conditions: S. cerevisiae rad50 mutant strain, stronger effect = higher value
# Method in brief: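 Strain rad50EPP+; compound exposure; % growth inhibition vs vehicle.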
# [4] = NCI Yeast Anticancer Drug Screen. Data for the mgt1 strain (AID 153); conditions: S. cerevisiae mgt1 mutant growth inhibition, stronger effect = higher value
# Method in brief: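 Read-out: yeast growth inhibition vs vehicle control. Strain mgt1, drawn from a panel altered in DNA damage repair or cell cycle control.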
# [5] = NCI Yeast Anticancer Drug Screen. Data for the rad50 strain (AID 155);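 note: 0% = growth of vehicle-only cultures of the same strain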; conditions: S. cerevisiae rad50 strain growth inhibition, stronger effect = higher value
# Method in brief: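 Inhibition values express reduced yeast growth in compound-treated cultures relative to vehicle-treated controls.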
# [6] = NCI Yeast Anticancer Drug Screen. Data for the mec2-1 strain (AID 157); conditions: S. cerevisiae mec2-1 strain, stronger effect = higher value
# Method in brief: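 Cells of the genetically defined mec2-1 yeast strain are incubated with test compound. Inhibition of growth is calculated against vehicle-treated controls.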
# [7] = NCI Yeast Anticancer Drug Screen. Data for the rad14 strain (AID 159);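 note: 0% = growth of vehicle-treated control cultures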; conditions: S. cerevisiae rad14 strain growth inhibition, stronger effect = higher value
# Method in brief: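 A mutant yeast strain defective in DNA damage repair is treated with compound; inhibition of its growth is scored against untreated, vehicle-exposed cultures.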
# [8] = NCI Yeast Anticancer Drug Screen. Data for the sgs1 mgt1 strain (AID 161);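 note: 0% = growth of cultures given vehicle only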; conditions: S. cerevisiae sgs1 mgt1 strain, stronger effect = higher value
# Method in brief: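 Inhibition of yeast growth, normalised to vehicle-treated controls, is reported for a strain bearing genetic alterations in DNA damage repair.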
# [9] = NCI Yeast Anticancer Drug Screen. Data for the CLN2oe strain (AID 163);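 note: 0% = growth of vehicle-only control cultures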; conditions: S. cerevisiae CLN2oe strain, stronger effect = higher value
# Method in brief: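 Strain altered in cell-cycle control, incubated with compound; growth compared to solvent-treated controls.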
# [10] = NCI Yeast Anticancer Drug Screen. Data for the cln2 rad14 strain (AID 165);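 note: 0% = growth equal to vehicle treated cultures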; conditions: S. cerevisiae cln2 rad14 strain, stronger effect = higher value
# Method in brief: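 The screen exposed genetically defined yeast (cln2 rad14) to test compounds and scored growth inhibition relative to vehicle-treated controls.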
# [11] = NCI Yeast Anticancer Drug Screen. Data for the bub3 strain (AID 167); conditions: S. cerevisiae bub3 mutant strain, stronger effect = higher value
# Method in brief: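 Steps: expose the mutant yeast strain to compound; grow alongside vehicle-treated cultures; measure growth; express inhibition against the vehicle cultures.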
# [12] = NCI Yeast Anticancer Drug Screen. Data for the wt2 strain (AID 169);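 note: 0% = growth of vehicle-treated yeast cultures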; conditions: S. cerevisiae wt2 strain growth inhibition, stronger effect = higher value
# Method in brief: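 Steps: yeast strain treated with compound; growth recorded; inhibition calculated relative to cultures given vehicle alone.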
# [13] = NCI Yeast Anticancer Drug Screen. Data for the mlh1 strain (AID 171);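 note: 0% = growth of vehicle-treated control cultures of the same strain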; conditions: S. cerevisiae mlh1 strain growth inhibition, stronger effect = higher value
# Method in brief: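 Yeast screen: mutant strain plus compound, growth scored against vehicle control wells.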
# [14] = NCI Yeast Anticancer Drug Screen. Data for the sgs1 strain (AID 173);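 note: 0% = growth of vehicle-only control cultures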; conditions: S. cerevisiae sgs1 mutant, stronger effect = higher value
# Method in brief: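 Inhibition of yeast growth served as the measure. The mutant strain was treated with each compound, and growth was normalised to cultures receiving vehicle alone.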
# [15] = NCI Yeast Anticancer Drug Screen. Data for the mlh1 rad18 strain (AID 175); conditions: S. cerevisiae mlh1 rad18 strain growth inhibition, stronger effect = higher value
# Method in brief: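 Compound-treated yeast growth, normalised to vehicle controls. Strain bears defined DNA repair mutations.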
# [16] = NCI Yeast Anticancer Drug Screen. Data for the rad18 strain (AID 177); conditions: S. cerevisiae rad18 mutant growth inhibition, stronger effect = higher value
# Method in brief: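 Inhibition values reflect reduced yeast growth compared with vehicle-treated controls, using a strain engineered with a DNA damage repair defect.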
# [17] = at 5.0 µM (retest, dose inferred, filed as 0.5)
# [18] = at 50.0 µM (retest, dose inferred, filed as 5.0)
structure (smiles),measurement,setting,value
Cc1ccc(S(=O)(=O)NCCSS(=O)(=O)c2ccc(C)cc2)cc1,growth inhibition,[1]; at 1.2 µM,18%
same,growth inhibition,[1]; at 3.7 µM,31%
same,growth inhibition,[1]; at 11.0 µM,38%
same,growth inhibition,[1]; at 33.0 µM,98% (active)
same,growth inhibition,[1]; at 100.0 µM,95% (active)
same,growth inhibition,[2]; at 1.2 µM,6%
same,growth inhibition,[2]; at 3.7 µM,8%
same,growth inhibition,[2]; at 11.0 µM,28%
same,growth inhibition,[2]; at 33.0 µM,99% (active)
same,growth inhibition,[2]; at 100.0 µM,95% (active)
same,growth inhibition,[3]; at 1.2 µM,-14%
same,growth inhibition,[3]; at 3.7 µM,6%
same,growth inhibition,[3]; at 11.0 µM,64%
same,growth inhibition,[3]; at 33.0 µM,91% (active)
same,growth inhibition,[3]; at 100.0 µM,96% (active)
same,growth inhibition,[4]; at 1.2 µM,-13%
same,growth inhibition,[4]; at 3.7 µM,-8%
same,growth inhibition,[4]; at 11.0 µM,3%
same,growth inhibition,[4]; at 33.0 µM,98% (active)
same,growth inhibition,[4]; at 100.0 µM,94% (active)
same,growth inhibition,[5]; at 1.2 µM,9%
same,growth inhibition,[5]; at 3.7 µM,6%
same,growth inhibition,[5]; [17],36%
same,growth inhibition,[5]; at 11.0 µM,17%
same,growth inhibition,[5]; at 33.0 µM,98% (active)
same,growth inhibition,[5]; [18],95% (active)
same,growth inhibition,[5]; at 50.0 µM,88.7% (active)
same,growth inhibition,[5]; at 100.0 µM,93% (active)
same,growth inhibition,[6]; at 1.2 µM,-2%
same,growth inhibition,[6]; at 3.7 µM,-13%
same,growth inhibition,[6]; [17],-24%
same,growth inhibition,[6]; at 11.0 µM,7%
same,growth inhibition,[6]; at 33.0 µM,98% (active)
same,growth inhibition,[6]; [18],96% (active)
same,growth inhibition,[6]; at 50.0 µM,93% (active)
same,growth inhibition,[6]; at 100.0 µM,96% (active)
same,growth inhibition,[7]; at 1.2 µM,-10%
same,growth inhibition,[7]; at 3.7 µM,-15%
same,growth inhibition,[7]; at 11.0 µM,-6%
same,growth inhibition,[7]; at 33.0 µM,98% (active)
same,growth inhibition,[7]; at 100.0 µM,92% (active)
same,growth inhibition,[8]; [17],7%
same,growth inhibition,[8]; [18],95% (active)
same,growth inhibition,[8]; at 50.0 µM,91% (active)
same,growth inhibition,[9]; at 1.2 µM,-29%
same,growth inhibition,[9]; at 3.7 µM,-16%
same,growth inhibition,[9]; at 11.0 µM,-6%
same,growth inhibition,[9]; at 33.0 µM,96% (active)
same,growth inhibition,[9]; at 100.0 µM,93% (active)
same,growth inhibition,[10]; [17],20%
same,growth inhibition,[10]; [18],96% (active)
same,growth inhibition,[10]; at 50.0 µM,87.2% (active)
same,growth inhibition,[11]; at 1.2 µM,-14%
same,growth inhibition,[11]; at 3.7 µM,-29%
same,growth inhibition,[11]; [17],30%
same,growth inhibition,[11]; at 11.0 µM,-4%
same,growth inhibition,[11]; at 33.0 µM,98% (active)
same,growth inhibition,[11]; [18],97% (active)
same,growth inhibition,[11]; at 50.0 µM,88.8% (active)
same,growth inhibition,[11]; at 100.0 µM,94% (active)
same,growth inhibition,[12]; at 1.2 µM,-14%
same,growth inhibition,[12]; at 3.7 µM,-17%
same,growth inhibition,[12]; at 11.0 µM,-1%
same,growth inhibition,[12]; at 33.0 µM,97% (active)
same,growth inhibition,[12]; at 100.0 µM,94% (active)
same,growth inhibition,[13]; at 1.2 µM,-27%
same,growth inhibition,[13]; at 3.7 µM,-34%
same,growth inhibition,[13]; at 11.0 µM,-14%
same,growth inhibition,[13]; at 33.0 µM,98% (active)
same,growth inhibition,[13]; at 100.0 µM,94% (active)
same,growth inhibition,[14]; at 1.2 µM,20%
same,growth inhibition,[14]; at 3.7 µM,21%
same,growth inhibition,[14]; at 11.0 µM,45%
same,growth inhibition,[14]; at 33.0 µM,99% (active)
same,growth inhibition,[14]; at 100.0 µM,96% (active)
same,growth inhibition,[15]; [17],10%
same,growth inhibition,[15]; [18],95% (active)
same,growth inhibition,[15]; at 50.0 µM,88.7% (active)
same,growth inhibition,[16]; at 1.2 µM,-2%
same,growth inhibition,[16]; at 3.7 µM,6%
same,growth inhibition,[16]; at 11.0 µM,12%
same,growth inhibition,[16]; at 33.0 µM,99% (active)
same,growth inhibition,[16]; at 100.0 µM,94% (active)
Cc1c(C2=C(Br)C(=O)N(C)C2=O)c(=O)n(C)c(=O)n1C,growth inhibition,[1]; at 1.2 µM,11%
same,growth inhibition,[1]; at 3.7 µM,26%
same,growth inhibition,[1]; at 11.0 µM,51%
same,growth inhibition,[1]; at 33.0 µM,67%
same,growth inhibition,[1]; at 100.0 µM,87% (active)
same,growth inhibition,[2]; at 1.2 µM,4%
same,growth inhibition,[2]; at 3.7 µM,13%
same,growth inhibition,[2]; at 11.0 µM,23%
same,growth inhibition,[2]; at 33.0 µM,35%
same,growth inhibition,[2]; at 100.0 µM,73% (active)
same,growth inhibition,[3]; at 1.2 µM,0%
same,growth inhibition,[3]; at 3.7 µM,-2%
same,growth inhibition,[3]; at 11.0 µM,-2%
same,growth inhibition,[3]; at 33.0 µM,1%
same,growth inhibition,[3]; at 100.0 µM,3%
same,growth inhibition,[4]; at 1.2 µM,-1%
same,growth inhibition,[4]; at 3.7 µM,0%
same,growth inhibition,[4]; at 11.0 µM,8%
same,growth inhibition,[4]; at 33.0 µM,23%
same,growth inhibition,[4]; at 100.0 µM,91% (active)
same,growth inhibition,[5]; at 1.2 µM,6%
same,growth inhibition,[5]; at 3.7 µM,15%
same,growth inhibition,[5]; [17],10%
same,growth inhibition,[5]; at 11.0 µM,46%
same,growth inhibition,[5]; at 33.0 µM,78% (active)
same,growth inhibition,[5]; [18],55%
same,growth inhibition,[5]; at 50.0 µM,81.9% (active)
same,growth inhibition,[5]; at 100.0 µM,91% (active)
same,growth inhibition,[6]; at 1.2 µM,7%
same,growth inhibition,[6]; at 3.7 µM,15%
same,growth inhibition,[6]; [17],-3%
same,growth inhibition,[6]; at 11.0 µM,26%
same,growth inhibition,[6]; at 33.0 µM,45%
same,growth inhibition,[6]; [18],20%
same,growth inhibition,[6]; at 50.0 µM,56.1%
same,growth inhibition,[6]; at 100.0 µM,94% (active)
same,growth inhibition,[7]; at 1.2 µM,5%
same,growth inhibition,[7]; at 3.7 µM,13%
same,growth inhibition,[7]; at 11.0 µM,28%
same,growth inhibition,[7]; at 33.0 µM,47%
same,growth inhibition,[7]; at 100.0 µM,91% (active)
same,growth inhibition,[8]; [17],0%
same,growth inhibition,[8]; [18],5%
same,growth inhibition,[8]; at 50.0 µM,58.6%
same,growth inhibition,[9]; at 1.2 µM,-2%
same,growth inhibition,[9]; at 3.7 µM,0%
same,growth inhibition,[9]; at 11.0 µM,1%
same,growth inhibition,[9]; at 33.0 µM,10%
same,growth inhibition,[9]; at 100.0 µM,44%
same,growth inhibition,[10]; [17],20%
same,growth inhibition,[10]; [18],-14%
same,growth inhibition,[10]; at 50.0 µM,3.95%
same,growth inhibition,[11]; at 1.2 µM,1%
same,growth inhibition,[11]; at 3.7 µM,4%
same,growth inhibition,[11]; [17],6%
same,growth inhibition,[11]; at 11.0 µM,18%
same,growth inhibition,[11]; at 33.0 µM,47%
same,growth inhibition,[11]; [18],57%
same,growth inhibition,[11]; at 50.0 µM,28.1%
same,growth inhibition,[11]; at 100.0 µM,91% (active)
same,growth inhibition,[12]; at 1.2 µM,0%
same,growth inhibition,[12]; at 3.7 µM,3%
same,growth inhibition,[12]; at 11.0 µM,11%
same,growth inhibition,[12]; at 33.0 µM,39%
same,growth inhibition,[12]; at 100.0 µM,95% (active)
same,growth inhibition,[13]; at 1.2 µM,0%
same,growth inhibition,[13]; at 3.7 µM,3%
same,growth inhibition,[13]; at 11.0 µM,13%
same,growth inhibition,[13]; at 33.0 µM,48%
same,growth inhibition,[13]; at 100.0 µM,97% (active)
same,growth inhibition,[14]; at 1.2 µM,2%
same,growth inhibition,[14]; at 3.7 µM,11%
same,growth inhibition,[14]; at 11.0 µM,22%
same,growth inhibition,[14]; at 33.0 µM,60%
same,growth inhibition,[14]; at 100.0 µM,94% (active)
same,growth inhibition,[15]; [17],4%
same,growth inhibition,[15]; [18],84% (active)
same,growth inhibition,[15]; at 50.0 µM,91.7% (active)
same,growth inhibition,[16]; at 1.2 µM,17%
same,growth inhibition,[16]; at 3.7 µM,46%
same,growth inhibition,[16]; at 11.0 µM,75% (active)
same,growth inhibition,[16]; at 33.0 µM,88% (active)
same,growth inhibition,[16]; at 100.0 µM,96% (active)
